Shown is part of a subset that was picked to be rich in hits.
CD40 NFkB inh: CD40 pathway inhibition in BL2 cells; 0.94% of 83,000 active; AID 1053188; inhibition, % at 10 µM; BL2 NF-kB luciferase reporter, CD40L-induced, 4 h;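 active = mean inhibition of at least 50% with a set share of replicates also reaching that level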;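 also: 0% = neutral control wells and 100% = IKK inhibitor VII at 50 µM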
The depositor's hits bear a star; [ ] = dose if it differs, or a comment.

SMILES	CD40 NFkB inh
COc1cccc(CN2CC3(CCN(S(C)(=O)=O)CC3)c3c(n(C)c4cc(OC)ccc34)[C@H]2CO)c1	-2[25 µM]
CC(C)NC(=O)Nc1ccc2c(c1)C(=O)N(C)C[C@@H](C)[C@H](CN(C)C(=O)NC(C)C)O2	-29
CO[C@H]1CN(C)C(=O)c2cc(NC(=O)c3cc(C)on3)ccc2OC[C@H](C)N(C(=O)C2CC2)C[C@H]1C	-2
C[C@@H]1CCCCO[C@@H](CN(C)CC2CCCCC2)[C@@H](C)CN([C@H](C)CO)C(=O)c2cc(NC(=O)Nc3ccc(C(F)(F)F)cc3)ccc2O1	5[25 µM]
CC(C)[C@@H]1C(=O)N[C@H](c2cccc(Cl)c2)CC=CC[C@@H](C)Oc2ccccc2C(=O)N1C (mixture of isomers)	0[25 µM]
c1cnc2c(c1)ccc1cccnc12	-5
COc1ccc(S(=O)(=O)N(C)C[C@H]2OCc3ccccc3-c3c(n(C)c4ccccc34)C(=O)N([C@H](C)CO)C[C@H]2C)cc1	4
Cc1cc(N2CCN(C)CC2)ccc1NC(=O)c1ccc(-c2ccc(Cl)cc2)o1	64*
CCOC(=O)C1=C(C)NC(C)=C(C(=O)OC)C1c1cccc([N+](=O)[O-])c1 (stereo not given)	-28
Cc1nnc(NC(=O)c2ccc(-c3ccc(Cl)cc3)o2)s1	2
C[C@H](CO)N1C[C@H](C)[C@H](CN(C)C(=O)Nc2cccc(Cl)c2Cl)OCc2ccccc2-c2c(n(C)c3ccccc23)C1=O	65*[25 µM]
C[C@H]1CN([C@@H](C)CO)C(=O)CCCn2nncc2CO[C@H]1CN(C)C(=O)Nc1cccc(F)c1	7[25 µM]
N#C[C@H]1[C@@H](c2ccccc2)[C@H](CO)N1C(=O)c1cccnc1	2
CC(=O)N(C)C[C@@H]1OCc2ccccc2-c2ccccc2C(=O)N([C@@H](C)CO)C[C@@H]1C	-19[25 µM]
CCCNC(=O)N1C[C@@H]2[C@H](c3ccccc31)[C@H](CO)N2C(=O)Nc1ccccc1F	0[25 µM]
C[C@H]1CN([C@@H](C)CO)C(=O)c2ccccc2-c2ccccc2CO[C@H]1CN(C)S(=O)(=O)c1ccc(C#N)cc1	-13
C[C@@H]1CN([C@H](C)CO)C(=O)c2ccccc2-c2ccccc2CO[C@@H]1CN(C)C	-14
O=C(COc1ccc2c(c1)CCC2)Nc1ccccn1	90*
CCCNC(=O)N1[C@H](C#N)[C@@H](c2ccc(C#Cc3cccc(F)c3)cc2)[C@@H]1CO	-1[25 µM]
O=C(Nc1ccccc1)N1CC(=O)N2[C@H](CO)[C@@H](c3ccc(C#CC4CCCCC4)cc3)[C@H]2C1	54*[25 µM]
C[C@@H]1CN([C@H](C)CO)C(=O)CCCn2cc(nn2)CO[C@@H]1CN(C)Cc1ccc2c(c1)OCCO2	-4
C[C@@H](NC(=O)C[C@H]1C[C@H]2c3cc(NC(=O)NC4CCCC4)ccc3O[C@H]2[C@H](CO)O1)c1ccccc1	3
O=C(C[C@H]1CC[C@@H]2[C@H](COC[C@H](O)CN2Cc2nccs2)O1)N1CCC(Cc2ccccc2)CC1	11[25 µM]
O=C(Cc1ccccc1)N1CC[C@@H]2[C@@H](CO)Nc3ccc(-c4cccc(F)c4)cc3[C@@H]21	-16[25 µM]
CCC(=O)N1[C@H](CO)[C@H](c2ccc(-c3ccccc3OC)cc2)[C@H]1CNC(C)=O	-10[25 µM]
SMILES	CD40 NFkB inh
CCC(=O)N1CC(=O)N2[C@H](CO)[C@H](c3ccc(C#CCC(C)C)cc3)[C@H]2C1	-3[25 µM]
C[C@H]1C[C@H]2[C@@H]3CCC4=CC(=O)C=C[C@]4(C)[C@@]3(Cl)[C@@H](O)C[C@]2(C)[C@@]1(O)C(=O)CO	29
CCN(CC(=O)Nc1ccc(NC(C)=O)cc1)C(=O)C1CCCC1	1
Cc1noc(C)c1NC(=O)N(C)C[C@@H]1OCCCC[C@@H](C)Oc2ccc(NC(=O)Nc3ccc(C(F)(F)F)cc3)cc2C(=O)N([C@H](C)CO)C[C@@H]1C	-10[25 µM]
COC(=O)N(C)C[C@H]1OCc2ccccc2-c2ccccc2C(=O)N([C@H](C)CO)C[C@@H]1C	-11
C[C@H]1CN([C@@H](C)CO)C(=O)c2c(c3ccccc3n2C)-c2ccccc2CO[C@@H]1CN(C)S(=O)(=O)c1ccccc1	26
CC(=O)N(C)C[C@@H]1Oc2ccc(NS(C)(=O)=O)cc2C(=O)N(C)C[C@@H]1C	-1
CCCCC[C@H](O)/C=C/[C@@H]1[C@@H](C/C=C\CCCC(=O)O)[C@@H](O)C[C@H]1O	-3
COc1ccc(NC(=O)COC(=O)Cc2c[nH]c3ccccc23)cc1Cl	-3
CCS(=O)(=O)Nc1ccc2c(c1)C(=O)N(C)[C@H]1CC[C@H](CC(=O)NCCCN3CCOCC3)O[C@H]1CO2	-3[25 µM]
COc1cc2c(cc1OC)CN(C(=O)c1ccc(-c3ccccc3)cc1)CC2	18
COc1ccc2c3c([nH]c2c1)[C@@H](CO)N(C(=O)Nc1ccc(F)cc1)CC31CN(Cc2cc(F)ccc2F)C1	40[25 µM]
Cc1ccc(S(=O)(=O)NC(C(=O)Oc2cc3oc(=O)cc(C)c3cc2Cl)C(C)C)cc1 (stereo not given)	29*
Oc1[nH]c2ccccc2c1N=Nc1ccccc1	-73
Cc1cccc(-c2nc3cc(NC(=O)C4CCCO4)ccc3o2)c1 (stereo not given)	54*
Cc1noc(C)c1S(=O)(=O)Nc1ccc2c(c1)CC(=O)N([C@@H](C)CO)C[C@@H](C)[C@H](CN(C)Cc1ccc(Oc3ccccc3)cc1)O2	4[25 µM]
Cc1nn(C)cc1NC(=O)C[C@@H]1CC[C@@H]2[C@H](COc3ccc(NC(=O)C4CCOCC4)cc3C(=O)N2C)O1	-6[25 µM]
COc1ccc(N2CCN(C(=O)Cn3c(=O)[nH]c4ccccc4c3=O)CC2)cc1	29*
COc1ccc(NC(=O)Nc2cccc3c2O[C@H](CN(C)Cc2ccc(C(=O)O)cc2)[C@H](C)CN([C@H](C)CO)C3=O)cc1	-10[25 µM]
O=C1CCSc2ccc(Cl)cc2N1Cc1ccccc1	1
CC(C)(C)NCC(=Cc1ccccc1)C(=O)c1ccccc1	52*
O=C(CN1C(=O)c2ccccc2S1(=O)=O)Nc1ccccn1	7
C=C(CN(C)C)C(=O)c1cc(C)ccc1C	91*
O=C(NC1CCCC1)[C@H]1[C@H](CO)[C@H]2Cn3c(cccc3=O)[C@H]2N1CC1CCOCC1	0
N#Cc1ccc(-c2ccc(C3[C@@H]4CN(C(=O)C5CCCC5)C[C@H]3N4)cc2)cc1 (stereo not given in full)	3
SMILES	CD40 NFkB inh
C[n+]1c(-c2ccccc2)cc2c(=Cc3ccccc3)c3ccccc3n21	93*
O=C(C[C@@H]1C=C[C@@H](NC(=O)c2ccncc2)[C@@H](CO)O1)NCC1CC1	-13[25 µM]
C[C@@H]1CCCCO[C@@H](CN(C)Cc2ccc(C(F)(F)F)cc2)[C@H](C)CN([C@H](C)CO)C(=O)c2cc(NC(=O)Nc3cccc4ccccc34)ccc2O1	29[25 µM]
O=C(C1CCCCC1)N1C[C@H]2[C@@H](c3ccccc31)[C@H](CO)N2C(=O)c1ccccc1	9
CC(C)NC(=O)N(C)C[C@@H]1Oc2ccc(NS(C)(=O)=O)cc2CC(=O)N(C)C[C@H]1C	3
CC(C)NC(=O)N1[C@H](CN(C)C(=O)c2cccnc2)[C@@H](c2ccccc2)[C@@H]1CO	-12
Cc1nnc(NC(=O)c2cc3ccccc3o2)s1	-72
CC(C)C(=O)NC(c1ccco1)c1ccc2cccnc2c1O (stereo not given)	-36
Cc1ccc(-c2ccc([C@H]3[C@H]4CN(C(=O)NC(C)C)CC(=O)N4[C@H]3CO)cc2)cc1	5[25 µM]
CC=Cc1ccc2n(c1=O)C[C@@H]1[C@@H](CO)[C@H](C(=O)NCC3CC3)[C@H]2N1Cc1cccnc1 (mixture of isomers)	2[25 µM]
O=C(c1cccc(F)c1)N1CC[C@@H]2[C@@H](CO)Nc3ccc(-c4ccc(F)cc4)cc3[C@@H]21	-7
CCn1c2ccccc2c2cc(/C=C(/C#N)C(N)=S)ccc21	-5

Screening results: PubChem BioAssay, Broad Institute
